Experimental data taken from the supplement of paper PMC6897291.
Where a name gives a salt, the structure may show the parent alone.

Test system: RIVA
Assay: growth inhibition by drug alone (1 - RLU/untreated control) (fraction); higher = stronger inhibition
Settings: 177Lu-lilotomab satetraxetan 0 ug/ml
Protocol: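 RIVA (RI-1) ABC-DLBCL cells were pretreated or not for 18 h with 0.5 ug/ml 177Lu-lilotomab satetraxetan (600 MBq/mg), washed and seeded (3000 cells/well) on 384-well plates pre-printed with the Selleck Cambridge Cancer Compound library. Viability was read by RealTime-Glo luminescence on days 3-6 after seeding. Effect = 1 - RLU/mean RLU of the 48 untreated no-drug control wells per plate; Bliss score = (M-E)/(1-Fa).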

Question: Which results are given for `COc1ccc(CCN2CCN(CCCc3ccccc3)CC2)cc1OC`?
Answer: growth inhibition by drug alone (10 nM, time (day): 3): -0.0905; growth inhibition by drug alone (10 nM, time (day): 4): -0.186; growth inhibition by drug alone (10 nM, time (day): 5): -0.542; growth inhibition by drug alone (10 nM, time (day): 6): -0.55; growth inhibition by drug alone (100 nM, time (day): 3): -0.612; growth inhibition by drug alone (100 nM, time (day): 4): -0.501; growth inhibition by drug alone (100 nM, time (day): 5): -0.797; growth inhibition by drug alone (100 nM, time (day): 6): -0.809

Question: Which results are given for `Nc1ccc(C(=O)Nc2cccc(-c3nc(N4CCOCC4)c4oc5ncccc5c4n3)c2)cn1`?
Answer: growth inhibition by drug alone (10 nM, time (day): 3): -0.00332; growth inhibition by drug alone (10 nM, time (day): 4): -0.02; growth inhibition by drug alone (10 nM, time (day): 5): -0.0954; growth inhibition by drug alone (10 nM, time (day): 6): -0.385; growth inhibition by drug alone (100 nM, time (day): 3): 0.0916; growth inhibition by drug alone (100 nM, time (day): 4): 0.0201; growth inhibition by drug alone (100 nM, time (day): 5): 0.0261; growth inhibition by drug alone (100 nM, time (day): 6): -0.0381

Question: What does the source list for `C[C@]12CC[C@H](O)CC1=CC[C@@H]1[C@@H]2CC[C@]2(C)C(c3cccnc3)=CC[C@@H]12` [Abiraterone (CB-7598)]?
Answer: growth inhibition by drug alone (10 nM, time (day): 3): -0.0346; growth inhibition by drug alone (10 nM, time (day): 4): -0.0301; growth inhibition by drug alone (10 nM, time (day): 5): -0.224; growth inhibition by drug alone (10 nM, time (day): 6): -0.618; growth inhibition by drug alone (100 nM, time (day): 3): -0.373; growth inhibition by drug alone (100 nM, time (day): 4): -0.274; growth inhibition by drug alone (100 nM, time (day): 5): -0.381; growth inhibition by drug alone (100 nM, time (day): 6): -0.72

Question: Which “growth inhibition by drug alone” value (10 nM, time (day): 3) does the source give for `COc1ccc(CCN(C)CCCOc2ccc(S(=O)(=O)c3c(C(C)C)n(C)c4ccccc34)cc2)cc1OC` here?
Answer: 0.00966

Question: And the “growth inhibition by drug alone” value (10 nM, time (day): 4)?
Answer: 0.000445

Question: And the “growth inhibition by drug alone” value (10 nM, time (day): 5)?
Answer: -0.0789

Question: And the “growth inhibition by drug alone” value (10 nM, time (day): 6)?
Answer: -0.342

Question: And the “growth inhibition by drug alone” value (100 nM, time (day): 3)?
Answer: -0.377

Question: What about the “growth inhibition by drug alone” value (100 nM, time (day): 4) of the same compound?
Answer: -0.25

Question: What about the “growth inhibition by drug alone” value (100 nM, time (day): 5) of the same compound?
Answer: -0.308

Question: And the “growth inhibition by drug alone” value (100 nM, time (day): 6)?
Answer: -0.545

Question: How did the “growth inhibition by drug alone” value (10 nM, time (day): 3) turn out when `COC1=CC(c2cc3ccccc3[nH]2)=N/C1=C\c1[nH]c(C)cc1C` [Obatoclax mesylate (GX15-070)] was run?
Answer: 0.00951

Question: And the “growth inhibition by drug alone” value (10 nM, time (day): 4)?
Answer: 0.024

Question: What about the “growth inhibition by drug alone” value (10 nM, time (day): 5) of the same compound?
Answer: -0.054

Question: What about the “growth inhibition by drug alone” value (10 nM, time (day): 6) of the same compound?
Answer: -0.371

Question: What about the “growth inhibition by drug alone” value (100 nM, time (day): 3) of the same compound?
Answer: -0.444

Question: What about the “growth inhibition by drug alone” value (100 nM, time (day): 4) of the same compound?
Answer: -0.248

Question: What about the “growth inhibition by drug alone” value (100 nM, time (day): 5) of the same compound?
Answer: -0.309

Question: What about the “growth inhibition by drug alone” value (100 nM, time (day): 6) of the same compound?
Answer: -0.6
